PubChem BioAssay
Calls of active or inactive are those of the source. Unless noted, no rule for the calls is given here.

Experiments:
[1] = HepG2 liver cancer cell viability effects, profiling panel, resazurin fluorescence, 24 h, PK04 Diversity Set (AID 1172); conditions: higher = more signal
[2] = basal S. cerevisiae growth modulation, no modifier, primary screen, OD600, strain BY4716, 24 h, basal condition (AID 1173); conditions: OD600, 24 h, higher = more signal, called active from +8 up or from −8 down
[3] = MM1S myeloma cell viability, profiling panel, resazurin fluorescence, basal, 24 h, PK04 Diversity Set (AID 1174); conditions: higher = more signal, called active from +8 up or from −8 down;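 also: MM1S multiple myeloma cell line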
[4] = molecular target: Dihydroorotate dehydrogenase (quinone), mitochondrial (Plasmodium falciparum (isolate 3D7)) (UniProt Q08210); assay: PfDHODH enzyme inhibitors, primary screen, biochemical, C-terminal His tag, absorbance 600 nm (AID 1175); conditions: DCIP absorbance 600 nm, higher = more signal, called active from +8 up or from −8 down;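 also: recombinant parasite enzyme with a five histidine tag at its C terminus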
[5] = P. aeruginosa biofilm formation inhibitors, primary screen, strain PAO1, LB-PBS medium, absorbance 600 nm (AID 1176); conditions: P. aeruginosa PAO1 growth/biofilm, A600, 12 h; higher = more signal
[6] = S. cerevisiae RM11-1a growth modifiers, primary screen, strain RM11-1a, OD600, basal, 24 h (AID 1177); conditions: OD600, 24 h, higher = more signal, called active from +8 up or from −8 down;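 also: cultures grown under basal conditions with no added stressor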
[7] = E. coli acrAB mutant growth effects, primary screen, E. coli filamentation inducers, strain DRC39, OD650, 24 h (AID 1178); conditions: higher = more signal, called active from +8 up or from −8 down;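 also: growth measured as culture turbidity by optical density at 650 nm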
[8] = E. coli acrAB mutant growth effects, primary screen, E. coli filamentation inducers, strain DRC39, OD650, 48 h (AID 1179);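 also: screen aims at cell division blockers that make cells filament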; conditions: E. coli DRC39 delta-acrAB growth, higher = more signal, called active from +8 up or from −8 down
[9] = RPMI8226 myeloma cell viability, profiling panel, resazurin fluorescence, basal, 24 h, PK04 Diversity Set (AID 1180); conditions: higher = more signal;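 also: RPMI8826 multiple myeloma cell line at 5000 cells per well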
[10] = molecular target: E3 ubiquitin-protein ligase XIAP (Homo sapiens) (UniProt P98170); assay: XIAP binders, primary screen, biophysical, small-molecule microarray, fluorescence 635 nm (AID 1181); conditions: small-molecule microarray binding, higher = more signal;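 also: score merges 667 nm emission and signal to noise over triplicate slides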
[11] = system: XIP peptide (Xip251-270) binding; assay: small-molecule binders of XIP peptide, primary screen, biochemical, small-molecule microarray, fluorescence 635/667 nm, 0.1 µg/mL protein (AID 1182); conditions: fluorescent protein binding, 635 nm, higher = more signal, called active from +8 up or from −8 down
XIP peptide (Xip251-270) = assay: small-molecule binders of XIP peptide, primary screen, biochemical, small-molecule microarray, fluorescence 635/667 nm, 0.5 µg/mL protein (AID 1183); conditions: small-molecule microarray binding, fluorescence 635 nm; higher = more signal
[12] = Plasmodium falciparum growth inhibition, primary screen, strain 3D7, DAPI fluorescence, 100 nL (AID 1184);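 also: parasites grown inside human red blood cells in medium with human serum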; conditions: P. falciparum 3D7 growth, 3 d, higher = more signal
[13] = molecular target: Homeobox protein Hox-A13 (Mus musculus) (UniProt Q62424); assay: inhibitors of HoxA13-DNA binding, primary screen, biochemical, fluorescence polarization, labeled oligonucleotide (AID 1185); conditions: 15 min, higher = more signal, called active from +8 up or from −8 down
[14] = inhibitors of hydroxyurea-induced Chk1 phosphorylation, primary screen, imaging, HeLa, phospho-Chk1 antibody, percent positive cells (AID 1186); conditions: hydroxyurea-induced phospho-Chk1 immunofluorescence imaging, higher = more signal
[15] = inhibitors of hydroxyurea-induced Chk1 phosphorylation, primary screen, imaging, HeLa, phospho-Chk1 nuclear intensity (AID 1187); conditions: hydroxyurea-induced phospho-Chk1 immunofluorescence imaging, higher = more signal

Homeobox protein Hox-A13 (Mus musculus), sequence (Q62424 whole entry, looked up): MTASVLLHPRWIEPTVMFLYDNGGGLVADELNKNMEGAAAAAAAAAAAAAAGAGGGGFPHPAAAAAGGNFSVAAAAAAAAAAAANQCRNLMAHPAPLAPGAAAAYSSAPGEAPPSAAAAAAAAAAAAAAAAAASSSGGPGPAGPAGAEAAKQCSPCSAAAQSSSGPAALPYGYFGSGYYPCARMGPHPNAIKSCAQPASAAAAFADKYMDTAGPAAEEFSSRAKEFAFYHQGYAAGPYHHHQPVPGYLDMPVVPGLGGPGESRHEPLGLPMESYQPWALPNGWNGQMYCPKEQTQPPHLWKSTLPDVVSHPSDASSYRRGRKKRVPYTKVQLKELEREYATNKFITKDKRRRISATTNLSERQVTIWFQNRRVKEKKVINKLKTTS
Dihydroorotate dehydrogenase (quinone), mitochondrial (Plasmodium falciparum (isolate 3D7)), sequence (Q08210 whole entry, looked up): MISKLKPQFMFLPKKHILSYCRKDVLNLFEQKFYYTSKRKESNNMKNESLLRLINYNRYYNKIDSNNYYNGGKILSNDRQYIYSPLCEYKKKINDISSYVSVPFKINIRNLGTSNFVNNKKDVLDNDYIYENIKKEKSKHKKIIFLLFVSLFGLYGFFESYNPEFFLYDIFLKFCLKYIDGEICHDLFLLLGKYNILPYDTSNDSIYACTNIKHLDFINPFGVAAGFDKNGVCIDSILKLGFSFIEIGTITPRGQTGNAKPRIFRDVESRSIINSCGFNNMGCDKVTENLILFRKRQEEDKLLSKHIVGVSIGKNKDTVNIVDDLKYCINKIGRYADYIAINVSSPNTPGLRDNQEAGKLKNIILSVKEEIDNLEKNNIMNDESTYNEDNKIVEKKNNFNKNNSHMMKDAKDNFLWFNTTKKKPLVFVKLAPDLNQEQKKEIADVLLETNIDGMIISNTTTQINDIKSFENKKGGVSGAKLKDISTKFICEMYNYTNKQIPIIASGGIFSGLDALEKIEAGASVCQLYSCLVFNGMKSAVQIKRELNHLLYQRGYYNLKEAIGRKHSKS
E3 ubiquitin-protein ligase XIAP (Homo sapiens), sequence (P98170 whole entry, looked up): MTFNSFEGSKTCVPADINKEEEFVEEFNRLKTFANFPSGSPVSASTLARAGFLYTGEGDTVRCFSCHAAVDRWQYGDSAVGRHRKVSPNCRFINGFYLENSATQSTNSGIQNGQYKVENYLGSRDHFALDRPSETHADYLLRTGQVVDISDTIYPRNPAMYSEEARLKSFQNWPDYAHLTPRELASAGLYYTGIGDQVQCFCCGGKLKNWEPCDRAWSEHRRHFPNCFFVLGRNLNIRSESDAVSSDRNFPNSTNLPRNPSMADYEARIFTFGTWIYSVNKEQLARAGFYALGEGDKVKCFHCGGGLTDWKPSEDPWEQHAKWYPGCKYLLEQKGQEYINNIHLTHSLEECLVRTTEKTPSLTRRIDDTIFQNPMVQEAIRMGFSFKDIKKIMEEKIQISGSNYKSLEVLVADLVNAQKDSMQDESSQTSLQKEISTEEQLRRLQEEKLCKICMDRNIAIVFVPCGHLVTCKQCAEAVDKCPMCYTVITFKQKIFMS

Row | SMILES | z-score [1] | z-score [2] | z-score [3] | composite z-score [4] | z-score [5] | z-score [6] | z-score [7] | z-score [8] | z-score [9] | composite z-score [10] | composite z-score [11] | composite z-score (XIP peptide (Xip251-270)) | z-score [12] | z-score [13] | z-score [14] | z-score [15]
1 | CCCCCN1CC=CC23O[C@@H]4C=CCOC(=O)[C@@H]4[C@H]2C(=O)N(CCCO)[C@@H]3C1=O (some centres undefined) | 0.22 | -0.988 (inactive) | 0.806 (inactive) | -1.67 (inactive) | 0.0837 (inactive) | -0.0379 (inactive) | -0.625 (inactive) | 0.244 (inactive) | 0.217 | -0.0988 | 0.591 (inactive) | 0.747 | -1.8 | -3.67 (inactive) | 0.679 (inactive) | 0.402 (inactive)
2 | COc1ccc(NN2C(C(O)c3ccc(OC)c(OCc4ccccc4)c3)C=CC3C(=O)N(C4CCCCC4)C(=O)C32)cc1 (centres undefined) | 1.03 | -1.76 (inactive) | 0.0269 (inactive) | -0.0522 (inactive) | 0.946 (inactive) | -0.221 (inactive) | -0.101 (inactive) | 1.19 (inactive) | 0.0424 | -0.141 | -0.137 (inactive) | 0.628 | -1.02 | -1.81 (inactive) | -0.487 (inactive) | -0.892 (inactive)
3 | CC(C)N1C(=O)[C@@]2(c3ccc([N+](=O)[O-])cc3)CC(=O)N(CC34CC5CC(CC(C5)C3)C4)[C@@H]2c2ccc(CO)cc21 | -0.0685 | 0.601 (inactive) | -1.02 (inactive) | -4.98 (inactive) | -0.0902 (inactive) | 0.156 (inactive) | 0.101 (inactive) | 0.0457 (inactive) | -0.629 | -0.0224 | -0.43 (inactive) | 0.52 | 0.115 | -0.734 (inactive) | 0.18 (inactive) | -0.0138 (inactive)
4 | C=C[C@H](C)[C@@H](O)c1ccc(O)c2ccccc12 | 0.146 | -12.2 (active) | -1 (inactive) | -0.177 (inactive) | 1.03 (inactive) | 0.248 (inactive) | 0.537 (inactive) | 0.445 (inactive) | -0.791 | -0.0622 | -0.233 (inactive) | 0.507 | -0.935 | -2.67 (inactive) | 0.736 (inactive) | 0.841 (inactive)
5 | CCOC(=O)C1=C[C@@H](CC)N(S(=O)(=O)c2ccc(C)cc2)[C@H]1c1ccccc1 | -0.203 | 1.21 (inactive) | -0.666 (inactive) | -0.157 (inactive) | 0.325 (inactive) | 0.501 (inactive) | -0.823 (inactive) | -0.604 (inactive) | -1.05 | 0.289 | 0.54 (inactive) | 0.208 | -1.81 | -2.63 (inactive) | 0.553 (inactive) | 0.54 (inactive)
6 | CC1CC/C=C\[C@H]2OC34C=CCN(Cc5ccccc5)C(=O)[C@H]3N(CCCCCO)C(=O)[C@@H]4C2C(=O)O1 (some centres undefined) | -0.0371 | -0.308 (inactive) | 0.521 (inactive) | -0.419 (inactive) | -0.565 (inactive) | 0.0882 (inactive) | 0.443 (inactive) | 0.667 (inactive) | 0.461 | -0.0062 | -0.0864 (inactive) | 0.525 | 1.65 | -5.11 (inactive) | -0.0458 (inactive) | -0.0669 (inactive)
7 | Cc1ccc([C@H]2C(C(=O)O)=C[C@@H](C)N2S(=O)(=O)c2ccc(C)cc2)cc1 | -0.534 | -0.704 (inactive) | -0.612 (inactive) | -0.377 (inactive) | -0.0322 (inactive) | -0.211 (inactive) | -0.654 (inactive) | -0.444 (inactive) | -1.52 | 0.254 | 1.78 (inactive) | -0.43 | 0.159 | -3.09 (inactive) | 0.502 (inactive) | 0.176 (inactive)
8 | CC(C)C(=C=CC[C@@H](O)c1ccccc1OCCO)C[C@@H](O)c1ccccn1 | -0.347 | -1.09 (inactive) | 0.0716 (inactive) | -9.29 (active) | 0.142 (inactive) | -0.435 (inactive) | -0.749 (inactive) | -0.628 (inactive) | 0.221 | 0.0709 | 2.26 (inactive) | 0.499 | -1.35 | -4.89 (inactive) | 0.0231 (inactive) | 0.215 (inactive)
9 | COCCOC(=O)N1C(=O)[C@@]2(c3cc(C#CCC(C(=O)OC)C(=O)OC)ccc31)[C@H](C(=O)N1CCCCCCC1)[C@H]1C(=O)O[C@H](c3ccccc3)[C@H](c3ccccc3)N1[C@@H]2c1ccc(OCCO)cc1 | 2.14 | 0.905 (inactive) | 0.281 (inactive) | -0.352 (inactive) | 1.3 (inactive) | 2.41 (inactive) | 0.027 (inactive) | 0.271 (inactive) | 0.437 | 0.611 | 0.968 (inactive) | 0.746 | -1.79 | -15.8 (active) | -0.479 (inactive) | -0.719 (inactive)
10 | COCCOC(=O)N1C(=O)[C@@]2(c3cc(C#CC4=CCCCC4)ccc31)[C@H](C(=O)NC[C@H](O)c1ccccc1)[C@H]1C(=O)O[C@H](c3ccccc3)[C@H](c3ccccc3)N1[C@@H]2c1ccc(O)cc1 | -0.789 | -0.571 (inactive) | -0.925 (inactive) | 0.409 (inactive) | 1.01 (inactive) | 1.55 (inactive) | -0.237 (inactive) | 0.174 (inactive) | -1.73 | -0.02 | 0.304 (inactive) | 0.744 | -1.39 | -0.485 (inactive) | 0.279 (inactive) | 0.475 (inactive)
11 | Cc1c(NC(=O)CC#N)c(=O)n(-c2ccccc2)n1C | 1.02 | -0.267 (inactive) | 1.07 (inactive) | -0.544 (inactive) | 0.531 (inactive) | -1.25 (inactive) | 1.37 (inactive) | 1.47 (inactive) | 0.526 | 0.0345 | 0.248 (inactive) | 0.0029 | -0.0049 | -0.631 (inactive) | 0.123 (inactive) | 0.239 (inactive)
12 | CC(C)Cc1ccc(CN2CC[C@@H](NS(=O)(=O)c3ccccc3)C2)cc1 | -0.788 | -14.2 (active) | -1.73 (inactive) | -0.371 (inactive) | -0.0126 (inactive) | -1.21 (inactive) | -20.5 (active) | -19.9 (active) | -1.03 | -0.178 | -0.479 (inactive) | 0.0054 | -0.438 | -4.79 (inactive) | -0.853 (inactive) | -1.1 (inactive)
13 | CCOC(=O)C[C@H]1[C@H](OC(=O)c2ccc(-c3ccccc3)cc2)[C@@H](NC(=O)Cc2ccc(OC)cc2)c2cc(OCCCO)ccc2N1C(=O)c1ccc2ccccc2n1 | -0.458 | -0.533 (inactive) | -0.607 (inactive) | -0.236 (inactive) | 0.055 (inactive) | -0.586 (inactive) | -0.536 (inactive) | -0.485 (inactive) | -0.893 | 0.091 | -0.0562 (inactive) | 0.111 | 0.351 | -2.51 (inactive) | -0.42 (inactive) | -0.0198 (inactive)
14 | Cc1ccc(S[C@]2(C(=O)NCc3ccccc3)CC(=O)N(Cc3ccccc3Cl)[C@@H]2c2ccc(CO)cc2I)cc1 | 1.21 | -3.45 (inactive) | -3.03 (inactive) | -1.82 (inactive) | 0.531 (inactive) | -1.07 (inactive) | 0.321 (inactive) | 0.439 (inactive) | -2.02 | -0.136 | 0.935 (inactive) | 0.348 | -0.496 | -1.91 (inactive) | 0.0452 (inactive) | 0.0687 (inactive)
15 | O=c1oc(-c2ccccc2)nc2cc(Br)ccc12 | -0.284 | -2.41 (inactive) | 0.0202 (inactive) | 0.336 (inactive) | 0.0493 (inactive) | 1.6 (inactive) | -0.117 (inactive) | -0.39 (inactive) | -0.194 | 0.208 | -0.208 (inactive) | -0.0114 | 1.64 | 4.46 (inactive) | 0.208 (inactive) | 0.0639 (inactive)
16 | COc1ccc(C(=O)Nc2cccc(CN3C(=O)[C@@]4(O[C@@H](CCn5cc(CCO)nn5)[C@H]([Si](C)(C)c5ccc(OC)cc5)[C@H]4C)c4ccccc43)c2)cc1 | -5.75 | -6.12 (inactive) | -9.07 (active) | 1.42 (inactive) | 0.769 (inactive) | 3.1 (inactive) | 1.7 (inactive) | 0.633 (inactive) | -6.23 | 0.126 | 0.201 (inactive) | 0.393 | -2.65 | -3.85 (inactive) | 0.103 (inactive) | 0.199 (inactive)
17 | COC(=O)[C@@]1(Cc2ccccc2)[C@H]2c3cc(C(=O)N(C)C)n(Cc4c(-c5ccccc5)noc4C)c3C[C@H]2CN1C(=O)c1ccccc1 | -1.19 | 1.56 (inactive) | -2.41 (inactive) | -0.403 (inactive) | 1.98 (inactive) | 0.337 (inactive) | -0.539 (inactive) | -0.971 (inactive) | -2.93 | 0.424 | 0.28 (inactive) | 0.12 | -1.74 | -2.59 (inactive) | 0.317 (inactive) | 0.0597 (inactive)
18 | CN(C)C(=O)[C@]1(CCC(=O)OC(C)(C)C)N=C(c2ccc(OCCCO)cc2)O[C@@H]1c1ccccc1N=[N+]=[N-] | 1.49 | 0.192 (inactive) | -0.556 (inactive) | 0.565 (inactive) | -0.758 (inactive) | 1.61 (inactive) | 0.752 (inactive) | 0.701 (inactive) | 0.407 | 0.0317 | 0.639 (inactive) | 0.803 | -1.84 | -6.23 (inactive) | 0.201 (inactive) | 0.588 (inactive)
19 | [N-]=[N+]=NCc1ccccc1C[C@@]1(C(=O)NCC(O)CO)N=C(c2ccc(OCCCO)cc2)O[C@@H]1c1ccccc1CN=[N+]=[N-] (some centres undefined) | 0.376 | -0.247 (inactive) | -1.3 (inactive) | 0.34 (inactive) | 2.33 (inactive) | 0.0651 (inactive) | 0.322 (inactive) | -0.0665 (inactive) | -1.03 | -0.377 | -0.0479 (inactive) | 0.748 | -2.01 | -3.3 (inactive) | -0.0621 (inactive) | 0.0477 (inactive)
